A selection: hits, their analogues and other compounds. The true share with any hit is near 1.5%.
Mtb hypoxia rep – inhibitors of hypoxia-regulated fluorescent reporter in Mycobacterium tuberculosis; M. tuberculosis hypoxia-regulated fluorescent reporter, fluorescence; fluorescence inhibition, % (test concentration not listed); 300,000 tested, 0.1% active; in the data active means fluorescence inhibition mostly above about 23%, no sharp cut-off; inactive means mostly below about 17%
DUSP3 inh – blocks human VHR1 dual specificity phosphatase. 290,000 tested, 0.52% active. P51452. recombinant VHR phosphatase, pNPP absorbance. inhibition, % at 13.3 µM; in the data active means inhibition above about 50%
MazF activator – MazEF (E. coli) toxin RNase activation; FAM/BHQ RNA-DNA oligo cleavage fluorescence, 5 h; activation, % at 20 µM; P0AE70; 350,000 tested, 0.32% active; in the data active means activation above about 50%
PrPC TRFRET – cell surface PrPC inhibition, primary TR-FRET screen. P04156. TR-FRET read-out. inhibition, % at 13.8 µM. 370,000 tested, 0.43% active; in the data active means inhibition above about 24%; further: 0% = median of the test wells and 100% = reference compound wells
PrP 5UTR inh – suppresses PrP 5' UTR mRNA reporter expression; cell-based PrP 5' UTR mRNA reporter, plate reader; inhibition, % (concentration not given with the values); 340,000 tested, 0.35% active; in the data active means inhibition above about 52%; further: 0 = median of the neutral control wells
SARS 3CLpro inh – SARS-CoV 3CLpro protease inhibition; P0C6X7; recombinant SARS-CoV 3CLpro, quenched FRET peptide cleavage; inhibition, % at 6 µM; 290,000 tested, 0.14% active; in the data active means inhibition above about 12%
PrPC confirm – confirmation of inhibitors of cell surface human prion protein; shares compounds with PrPC TRFRET; cell surface PrPC level, TR-FRET; inhibition, % at 13.8 µM; 1,500 tested, 65% active; AID 743200; in the data active means inhibition above about 25%
LD9 tox – kills or reduces viability of LD9 cells in PrPc counter-screen; LD9 cells cytotoxicity, luminescence viability; inhibition, % at 13.8 µM; shares compounds with PrPC TRFRET; AID 743201; 1,500 tested, 29% active; in the data active means inhibition above about 9.5%
Starred values were filed as active, the others as inactive; x = no result given.

SMILES	Mtb hypoxia rep	DUSP3 inh	MazF activator	PrPC TRFRET	PrP 5UTR inh	SARS 3CLpro inh	PrPC confirm	LD9 tox
COc1ccc(CCNC(=O)C(=Cc2cccnc2)NC(=O)c2ccccc2)cc1OC	3	x	x	x	x	x	x	x
BrC(=C\c1ccccc1)/C=N/n1cnnc1	x	3	1	34*	-17	2	4	37*
Cc1ccc(N2C(=O)N3C(c4ccc(F)cc4)C4C(=O)N(C5CCCCC5)C(=O)C4[C@]3(Cc3ccccc3)C2=O)cc1 (stereo partly specified)	-7	x	x	x	x	x	x	x
CCOc1ccc(C2SCC(=O)Nc3c2c(=O)[nH]n3C2CCCCCC2)cc1 (stereo unspecified)	4	8	-4	51*	-10	3	5	-3
COC(=O)C1=CO[C@@H](C)[C@H]2CN3CCc4c([nH]c5ccccc45)[C@@H]3C[C@H]12	x	x	-5	25*	-21	x	16	-2
N/C(=N\OC(=O)COc1ccc2ccccc2c1Br)c1cccnc1	-7	15	x	47*	x	2	78*	3
O=C1c2cccc3cc([N+](=O)[O-])cc(c23)C(=O)N1N=Cc1ccc(O)cc1O	8	x	x	x	x	x	x	x
O=C1C=C(c2ccc(-c3ccccc3)c(F)c2)CC(c2ccc(Cl)cc2)C1 (stereo unspecified)	-2	x	x	x	x	x	x	x
C=C(CC1(C(NP(=O)(c2ccccc2)c2ccccc2)C2CC2CCCC)CC1)c1ccccc1 (stereo unspecified)	11	x	x	x	x	x	x	x
Cc1ccc(-c2c(CC(=O)O)c(C)nc3sc4c(c23)CCCC4)cc1	1	x	-7	36*	-17	3	44*	-4
NC(=O)COC(=O)CSc1cccc2cccc(Cl)c12	5	16	12	39*	-15	-4	52*	1
COc1ccc2c(CC(=O)Nc3ncc(C)s3)coc2c1	0	19	5	29*	-95	0	35*	7
COc1ccc2c(C)cc(SCc3c(C)noc3C)nc2c1	5	7	-11	67*	-29	-1	88*	-5
Cc1ccc2c(Cl)c(C(=O)NCC3CCCO3)sc2c1 (stereo unspecified)	3	12	-5	25*	-41	0	37*	1
CC(O)Cc1cn(-c2cc3cc(C#Cc4ccsc4)ccc3oc2=O)nn1 (stereo unspecified)	11	x	x	x	x	x	x	x
CCOc1ccc(C2C(C#N)=C(N)SC(N)=C2C#N)cc1OCC	3	36	-53	27*	-9	x	72*	1
CCOC1OC(C(=O)N2CCN(Cc3ccccc3)CC2)=CC(c2ccc(Br)cc2)C1CCCO (stereo unspecified)	-3	x	x	x	x	x	x	x
O=C(Nc1ccc(OC(F)F)cc1)Nc1cccc(C(F)(F)F)c1	-1	-15	4	35*	-15	2	23	22*
CC1=C(C)[N+](=O)C2(O)CCCCC2(C)N1[O-] (stereo unspecified)	-1	13	1	36*	-15	0	4	-4
C=C(C)CSc1nncn1N=Cc1ccc(OC)cc1	-15	x	x	x	x	x	x	x
CC(=O)c1ccc(Nc2nc(C(N)C3CCCCC3)cs2)cc1 (stereo unspecified)	x	x	x	29*	x	x	39*	4
COc1cccc(OCc2cc(C(=O)N(C)Cc3nc4ccccc4[nH]3)no2)c1	6	51*	2	29*	-72	-3	39*	2
Cc1onc(-c2ccccc2)c1C(=O)Oc1cccnc1	-1	6	0	30*	-22	-4	1	-7
CN(C)C=Nc1nc2nccc(-c3cccnc3)n2n1	5	x	x	x	x	x	x	x
CCn1cc(C(=O)OCC(=O)c2ccc(Cl)cc2)c(=O)c2ccc(C)nc21	7	-1	-1	-8	-3	0	x	x
SMILES	Mtb hypoxia rep	DUSP3 inh	MazF activator	PrPC TRFRET	PrP 5UTR inh	SARS 3CLpro inh	PrPC confirm	LD9 tox
S=C(NCc1ccco1)NN=Cc1cccnc1	4	x	x	x	x	x	x	x
FC(F)(F)c1ccc(-c2nc3ccccc3s2)cc1	x	x	x	2	x	x	x	x
CCOC(=O)C1(CCCc2ccccc2)CCN(C(=O)CCn2cncn2)CC1	3	16	3	4	-14	2	x	x
CCCCC(=O)NC(c1ccc(N(C)C)cc1)c1ccc2cccnc2c1O (stereo unspecified)	x	30	4	27*	42	-1	25*	16*
O=[N+]([O-])c1cccc(C=NN=Cc2ccccc2)c1	8	x	x	x	x	x	x	x
CCCn1cc(CN2CCCC(CNC(=O)c3ccc(F)cc3)C2)c(C)n1 (stereo unspecified)	7	15	8	-9	-26	-3	x	x
CCCCC1CN=C(N)N1CC(C)(C)C (stereo unspecified)	7	x	x	x	x	x	x	x
COc1ccc(C=NNc2nc(Nc3ccccc3)nc(N3CCCC3)n2)cc1[N+](=O)[O-]	-8	x	x	x	x	x	x	x
Nc1ccc(C2(c3ccc(N)cc3)c3ccccc3C(=O)c3ccccc32)cc1	7	x	2	-6	-8	x	x	x
O=C(Nc1ccc(OC(F)(F)F)cc1)Nc1cccc([N+](=O)[O-])c1	1	-18	20	26*	-35	2	43*	41*
C=C1C(=O)OC2CC1C(OC(C)=O)CC(C)=CCCC(C)=CCCC2(C)O (stereo unspecified)	x	x	x	29*	x	x	33*	43*
Cc1ccc(C(=O)Nc2cccc(C(=O)NCc3ccco3)c2)cc1	x	-12	3	39*	-53	2	22	17*
COC(=O)CSc1nc(C(C)C)nc2ccccc12	4	25	11	121*	-5	3	123*	-4
Cc1ccc2nc(Br)c3c(c2c1)OC(CBr)C3 (stereo unspecified)	x	-3	4	29*	-11	3	43*	-4
O=C(NC(Nc1nc2ccc([N+](=O)[O-])cc2s1)(C(F)(F)F)C(F)(F)F)c1ccccc1Cl	25	13	2	67*	50	3	66*	63*
ON=C1c2ccccc2-c2ccccc21	-17	14	3	-7	4	0	x	x
CC(=NNS(=O)(=O)c1ccc(Br)cc1)c1cccs1	10	x	x	x	x	x	x	x
Cn1c(=O)[nH]c2nc[nH]c2c1=O	8	x	5	4	-62	x	x	x
Cc1ccccc1C(=O)NN1C(=O)CSC1=S	6	4	-15	34*	-12	0	11	-6
Oc1oc(-c2cccc3ccccc23)nc1C=Nc1nccs1	-9	x	x	x	x	x	x	x
COc1ccc(CNC(=O)CN2C(=O)C3CCCN3c3ncc(Cl)cc32)cc1 (stereo unspecified)	-7	19	-45	26*	-41	-2	-10	-4

Bioassay records as filed in PubChem.
